Test results from PubChem BioAssay (NCATS).
Results filed as inconclusive are left out. Entries that show only a call come without a potency. Active and inactive are the calls of the source. Calls follow the shape of the dose curve; as a rule, active = well fitted inhibition curve with a large enough effect; inconclusive = small, poorly fitted or top-dose-only effect; inactive = flat fitted curve, though single readings scatter.
Potency is read from the fitted curve at half-maximal effect.

Assay: qHTS for Inhibitors of Plasmodium falciparum (HB3) proliferation (AID 504318); also: nearly all actives have a fitted effect of over 60% in size
Settings: P. falciparum HB3 in erythrocytes, SYBR Green DNA, 72 h; series mostly up to 7.21 µM
How it was run: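 Erythrocytes infected with P. falciparum line (0.3% parasitemia, 2.5% hematocrit final) incubated with compounds 72 h at 37 °C, 5% CO2; SYBR Green lysis buffer added, fluorescence read next day. Normalized to 0.29 uM artemisinin and DMSO.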
For `CC(CCN1CCCc2nc(C)c(C)cc21)=NO[C@H](C)c1cn([C@@H]2COC[C@@H]2O)nn1`, the Potency was “inactive”.
For `CCN1C(=O)N[C@@H](CCc2ccccc2)C(C(=O)OC)=C1C`, the Potency was “inactive”.
For `COC(=O)N1C2=C(c3ccccc3[C@@H]1CC(=O)Nc1ccc3cc4ccccc4cc3c1)[C@@H]1C(=O)N(c3ccccc3)C(=O)[C@@H]1[C@H](C)C2`, the Potency was 1690 nM (active).
In the case of `CC1(OC(=O)CCc2ccccc2)C(=O)C=C2C=C(c3ccc(C#N)cc3)N(CCN3CCOCC3)C=C2C1=O` (centres undefined), the Potency is reported as “inactive”.
In the case of `CCN1C(=O)N[C@@H](c2ccc(Br)cc2)C(C(C)=O)=C1C`, the Potency is reported as “inactive”.
With `CCN1C(=O)N[C@@H](c2ccco2)C(C(=O)OC)=C1C` the Potency was “inactive”.
In the case of `COC(=O)CCCC1=CC2=C(c3ccccc3)C(=O)C(C)(OC(=O)C3CCCC3)C(=O)C2=CN1CC1CC1` (centres undefined), the Potency is reported as “inactive”.
In the case of `COC(=O)[C@@H]1[C@@H](C)N(Cc2ccccc2)C(=O)N[C@H]1c1ccccc1`, the Potency is reported as “inactive”.
For `CCCCC1=CC2=CC(=O)C(C)(OC(=O)CC)C(=O)C2=CN1CCCOC(C)C` (centres undefined), the Potency was “inactive”.
With `COC(=O)[C@@H]1[C@H](CCc2ccccc2)NC(=O)N(Cc2ccccc2)[C@H]1C` the Potency was “inactive”.
With `CCOC(=O)CN1C(=O)N[C@@H](c2ccccc2)[C@H](C(=O)OC)[C@H]1C` the Potency was “inactive”.
For `CCC(=O)OC1(C)C(=O)C=C2C=C(CCCCNC(=O)OC(C)(C)C)OC=C2C1=O` (centres undefined), the Potency was “inactive”.
In the case of `COC(=O)C1=C(C(=O)OC)[C@@H]2N(C)c3ccccc3[C@@]23C[C@@H](C(=O)OC)N(C(=O)CC(C)C)C3=N1`, the Potency is reported as “inactive”.
In the case of `COC(=O)CCC(=O)OC1(C)C(=O)C=C2C=C(C3CC3)N(Cc3ccccc3)C=C2C1=O` (centres undefined), the Potency is reported as “inactive”.
